Experimental data taken from PubChem BioAssay AID1259343 (VanderVen Lab, College of Veterinary Medicine, Cornell …, 2017).
The campaign covered roughly 6,200 compounds. About 2,900 (47%) were called active. The set was probably picked from earlier hits. The list shows a part of the results. Unmarked numbers belong to inactive results. No stated cut-off is given here; in the data, active means inhibition above about 50%; inactive means the rest.

assay: Mycobacterium tuberculosis growth inhibition, primary screen (AID 1259343); details: inhibition: at 10 µM, hits give high values; outcome: 10 uM

Structure (SMILES)	inhibition
O=C(c1ccc(-c2ccccc2)cc1)C1CCCN(C(=O)c2ccc3nccnc3c2)C1 (stereo not drawn)	18.2%
Oc1c(I)cc2oc3c(c2c1C=NCc1ccncc1)CCCC3	8.12%
Fc1ccc(Br)cc1C1Nc2cccc3cccc(c23)N1	14.4%
CN(Cc1ccoc1)C(=O)c1cn(Cc2cccc(C(F)(F)F)c2)nn1	14.9%
CCC(Sc1ncnc2c1nnn2-c1ccc(OC)cc1)C(=O)OC (stereo not drawn)	-33.3%
CCCCCCc1ccc(C(=O)Nc2ccc(-n3nc(OC)nc3-c3ccc4c(c3)OCO4)cc2)cc1	56.7% (active)
CCCc1cccc(C)c1O	42.4%
N#Cc1ccc(NC(=O)Cc2ccc(Cl)c(Cl)c2)cc1	17.6%
COc1cc(/C=C/C(=O)O)ccc1O	37.7%
O=[N+]([O-])c1ccc(NS(=O)(=O)c2ccc(Br)cc2)cc1	58.1% (active)
Clc1cccc(Nc2nc3nonc3n3nnnc23)c1	54.3% (active)
OCC1(Cc2ccccc2C(F)(F)F)CCN(c2ccc(Cl)cn2)CC1	8.01%
Fc1ccc(-c2csc(SCc3nnc(-c4ccc(F)cc4)o3)n2)cc1	69.3% (active)
CC(C)NC(=S)NN=Cc1cccs1	100% (active)
c1cncc(-c2nc(N3CCCC4CCCCC43)c3ccccc3n2)c1 (stereo not drawn)	-13.1%
O=C(NCC(F)(F)F)c1cc(-c2ccc(Cl)cc2)n[nH]1	72.2% (active)
Cc1cc(NC(=O)c2ccc(-c3ccccc3)cc2)n(-c2nc(C)c(C)c(=O)[nH]2)n1	100% (active)
CCCCOc1cccc2c1CCN(CC)C2=O	-1.17%
CCCc1cc(=O)[nH]c(-n2nc(C)cc2NC(=O)Cc2ccc(OC)c(OC)c2)n1	98.9% (active)
Cc1ccc(S(=O)(=O)NC(=O)c2ccccc2)cc1C(C)C	72.5% (active)
O=c1cccnn1CCNS(=O)(=O)c1ccc(Cl)s1	99.9% (active)
Cc1ccc(CS(=O)(=O)Cc2csc(CCC(C)C)n2)cc1	96% (active)
CN(Cc1nc(-c2cccc(Cl)c2)no1)C1CCCCC1	74.3% (active)
CCCCOC(=O)c1ccc(Nc2ncnc3c2nnn3C)cc1	9.62%
O=C(NC1CCCC1)c1nc(-c2cccs2)no1	79.1% (active)

Structure (SMILES)	inhibition
COc1ccc(-n2ccnc2CN2CCc3c([nH]c4ccccc34)C2c2ccccn2)cc1 (stereo not drawn)	inactive
N#Cc1ccc(OCC(O)Cn2nnc(-c3ccc(Cl)cc3)n2)cc1 (stereo not drawn)	49.3%
N#Cc1ccccc1CNc1ccc(Br)cc1F	-19.6%
O=C(CCc1cccs1)N1CCOC(CCCc2ccccc2)C1 (stereo not drawn)	34.9%
CCCCS(=O)(=O)N(C)Cc1ccc(-c2ccc(Br)cc2)o1	83.2% (active)
N#Cc1c(F)cccc1N1CCN(c2ccccc2O)CC1	-21.1%
Cc1cccc(Nc2cc(N3CCN(CCCOc4ccccc4)CC3)ncn2)c1	50.3% (active)
CC(c1ccco1)N(C)C(=O)NCCc1cc(F)ccc1F (stereo not drawn)	21.2%
Cc1cc(C)cc(NC(=O)CCC(=O)c2ccc3ccccc3c2)c1	72.2% (active)
CN(Cc1ccccc1)C(=O)c1ccc(Nc2nc(C(N)COCc3ccccc3)cs2)nc1 (stereo not drawn)	97.6% (active)
CCCC(C)NC(=O)c1cc(Cl)c[nH]1 (stereo not drawn)	10.3%
CC(=O)c1cc(Cl)ccc1OCC(=O)Nc1ccc(C)cc1Br	29.6%
Brc1ccc2nc(NCc3ccccn3)nc(-c3ccccc3)c2c1	1.6%
Cn1cnc([N+](=O)[O-])c1Sc1ncnc2nc[nH]c12	56.7% (active)
CCCCCOc1ncnc2c1sc1nc3c(cc12)COC(C)(C)C3	51% (active)
O=S(=O)(Nc1ccc(F)c(Cl)c1)c1ccc(Cl)cc1F	66.8% (active)
COC(=O)CNC(=O)c1ccc([N+](=O)[O-])o1	44.5%
CC1Cc2ccccc2N1Cc1cccc(C(N)=O)c1 (stereo not drawn)	25.1%
Cc1nc(C)c(-c2ccc(SCc3c(F)cccc3Cl)nn2)s1	69.8% (active)
C=C(C)CSc1n[nH]c(=S)s1	58.8% (active)
Cc1cc(NC(=O)C(C)C)n(-c2nc3c(c(=O)[nH]2)CCC3)n1	101% (active)
CCCCc1ccc(-c2csc(NC(=O)C3(C)CCOCC3)n2)cc1	43.9%
Fc1ccc(C2C=C(c3cccs3)Nc3nnnn32)cc1 (stereo not drawn)	51% (active)
O=S(=O)(Nc1ccc(OC(F)(F)F)cc1)c1ccc(F)c(F)c1	16%
Cc1cccc(OCc2ccc(C(N)=O)cc2)c1C	64.1% (active)

Structure (SMILES)	inhibition
Cc1cc(C=Cc2ccc3cc(N(C)C)ccc3[n+]2C)c(C)n1-c1ccccc1	inactive
Clc1ccc2c(Oc3cccc(Br)c3)ccnc2c1	0.33%
CC1CN(C(=O)CN2CCc3sccc3C2c2cccc(F)c2)CCN1C(=O)Nc1ccc([N+](=O)[O-])cc1 (stereo not drawn)	-36.2%
CCc1sc(-c2nnc(-c3cccc(OC)c3)o2)cc1C	52.4% (active)
c1cc(-c2cc3ccccc3o2)cc(-n2cnnc2)c1	74.5% (active)
C(=C\c1cccc(N2CCNCC2)c1)/c1ccccc1	90.8% (active)
CCc1ccccc1Nc1nnc(SCC(=O)NC(C)C)s1	102% (active)
O=C(O)c1c[nH]c2c(Cl)c(Cl)ccc2c1=O	81.6% (active)
O=[N+]([O-])c1ccc2[nH]c(O)c(N=Nc3cccc(C(F)(F)F)c3)c2c1	-6.56%
CCCCCc1ccc(NC(=O)CCN2CCSC2=O)cc1	99% (active)
CN(C)c1cccc(Nc2nccc3c2cc(-c2ccccc2)n3C)c1	74.6% (active)
Cc1cc(=O)[nH]c(-n2nc(C)cc2NC(=O)C2CCCC2)n1	98.1% (active)
Cc1ccc(OCCN(C)Cc2nc(-c3cccc(Cl)c3)no2)cc1	35%
c1ccc(Cn2cc(CN3CCN(c4ncccn4)CC3)c(-c3cc4ccccc4o3)n2)cc1	inactive
CCOc1ccc(Nc2ncnc3c2nnn3C)cc1	16.3%
CCS(=O)(=O)N1CCC(C(=O)Nc2nc(-c3ccc(Br)cc3)cs2)CC1	33.8%
COc1cccc2c1OC(c1ccccn1)N1N=C(c3ccccc3)CC21 (stereo not drawn)	-22.4%
Clc1ccc(CSc2nnc3nc[nH]n23)c(Cl)c1	90.4% (active)
FC(F)(F)COCCCn1nnc(-c2ccsc2)n1	79.5% (active)
CC(C)(C)c1ccc(COc2ccccc2C(N)=O)cc1	30.2%
C=CCN=c1scc(-c2ccco2)n1N=Cc1cc(OC)ccc1O	16%
CSC1(CNc2ccc(Br)cn2)CCOCC1	57.5% (active)
O=S(=O)(Nc1ccc(Br)cc1Cl)c1ccc(F)cc1	50.5% (active)
